Data published in PubChem BioAssay AID1347431 (National Center for Advancing Translational Sciences (NCATS), 2020).
Among all 1,200 compounds or so, fewer than 10 were called active. The call rests on the fitted dose curve; in most records, active means well fitted curve in the direction sought with a large enough effect; inconclusive means small, poorly fitted or top-dose-only effect, or another doubt; inactive means no such curve, though single readings can be large or run the other way. These entries were drawn from the full list.

Test: Confirmatory qHTS assay for inhibitors of Activation Induced Cytidine Deaminase (AID): UDG signals; further: 0% is about no effect
Details: UDG coupled enzyme activity counter-screen; series mostly up to 115 µM; activity change, negative = inhibition: at the top concentration
Description: Assay Provider (PI) Patricia Gearhart Ph.D.
National Institute on Aging
National Institute of Health (NIH), Bethesda, MD
Assay Provider (PI) Rahul Kohli Ph.D.
Perelman School of Medicine
University of Pennsylvania, Philadelphia, PA
Activation-Induced Deaminase (AID) is a cytosine deaminase which converts cytosine into uracil within stretches of ssDNA. The presence of uracil in DNA initiates a cascade of mutagenic DNA repair to introduce point mutations and DNA double strand breaks. Specific targeting of AID to the immunoglobulin heavy chain loci (Igh) promotes mutagenesis in the antibody variable region for somatic hypermutation (SHM) or switch regions leading to class switch recombination (CSR). However, AID also plays a role in accumulating unnecessary mutations across the genome. Mis-targeting of AID results in the initiation of tumor development and leads to greater drug resistance among cancer cells when continually expressed. To identify an AID inhibitor, a small molecule library will be screened in collaboration with NCATS core facility at NIH. To confirm biological function, inhibitors will be examined in an in vitro murine B-cell activation assay and subsequent secondary validation screens. Top molecules will be further screened to identify inhibitory efficacy against a wild type primary splenocytes assay. Using these approaches, we hope to identify a small molecule with great efficacy and low toxicity for use as a molecular probe to further characterize AID's intricacies, or even as a therapeutic.
A FRET based analysis of cytosine deamination, was developed to identify potential inhibitors of AID catalytic activity. This screen has two signal output, Read 1 evaluates the AID inhibition response. The second readout (Read 2) evaluates UDG response and is uses as a counterscreen to exclude false positive inhibitors. Inhibition in AID and inactivity in the UDG signal is the desired outcome for this assay.
SEQUENCE No. (e.g., 1, 2, 3, etc.); […] (e.g., Cells, Incubation, Reagent, etc.); VALUE; DESCRIPTION
1a; Reagent; 3 uL; [4/3x] 1 uM AID/2.67 U/mL UDG
1b; Reagent; 3 uL; 2 U/mL UDG
1c; Reagent; 3 uL; 1 uM AID
2a; Compound; 46 nL; Follow-up plates (0.64 uM - 10 mM)
2b; Control; 46 nL; ATA ([…] - 10 mM)
3; Time; 10 min; incubation at room temperature
5; Time; 4 hr; incubation at room temperature
6; Reagent; 4 uL; [2x] 250 mM NaOH
7; Time; 15 sec; centrifuge at 1000 rpm
8; Time; 30 min; incubation at room temperature
9a; Detection; fluorescence (Read 1: AID); EnVision (PerkinElmer) plate reader, 540 excitation and 590 emission filters
9b; Detection; fluorescence (Read 2: UDG); EnVision (PerkinElmer) plate reader, 560 excitation and 665 emission filters
NOTES (numbers refer to sequence above)
1a; Reagents were dispensed in a medium-binding black solid-bottom Greiner plates (789176F) using a BioRptr liquid dispenser. Dispense 3 uL of [4/3x] 1 uM AID (provided by Kohli lab) and [4/3x] 2 U/mL UDG (NEB M0280L) into columns 1, 2, 5 to 48.
1b; Dispense 3 uL of [4/3x] 2 U/mL UDG into column 3.
1c; Dispense 3 uL of [4/3x] 1 uM AID into column 4.
2a; Compound (7-points [uM]: 0.64; 3.2; 16; 80; 400; 2,000; 10,000; […]) double pin-transferred (Dip Factor = 2) using the Kalypsys (Wako USA) pintool equipped with a 1536 pinhead for a final concentration range of 7.32 nM - 114 uM.
2b; 10 mM Aurintricarboxylic Acid (Sigma A1895) (ATA, 8-point, n = 2, 1:2.5 dilution in column 2) double pin-transferred (Dip Factor = 2) using the Kalypsys (Wako USA) pintool equipped with a 1536 pinhead for a [final] range of 186 nM - 114 uM.
3; Room temperature incubation.
4; Dispense 1 uL of substrate mixture from the Kohli lab [4x] […] DJC20 and [4x] 250 nM DJC23 into columns 1 to 48 .
5; Room temperature incubation.
6; Dispense 4 uL of substrate mixture [2x] 250 mM NaOH into columns 1 to 48.
7; Centrifugation step to remove bubbles.
8; Room temperature incubation
9a; Fluorescence signal (column label AID) was read using the EnVision plate reader. […]

Row | Compound | activity change, negative = inhibition | outcome
1 | CCOc1ccc(Nc2c(S(=O)(=O)c3ccc(C)cc3)cnc3ccc(OC)cc23)cc1 | -6.81% (inactive) | 
2 | CCn1cc2nc(SCc3cccc(C(F)(F)F)c3)n(CCc3ccccc3)c(=O)c2n1 | -6.4% (inactive) | 
3 | CCCCOc1ccc(C(=O)Nc2ccc(S(=O)(=O)Nc3nc(C)cc(C)n3)cc2)cc1 | 5.37% (inactive) | 
4 | O=C(O)c1c(-c2ccccc2)oc2ccc(OCc3c(F)cccc3Cl)cc12 | -5.79% (inactive) | 
5 | O=C1c2ccccc2C(=O)C1(c1ccccc1)N1CCN(c2cccc(C(F)(F)F)c2)CC1 | 4.62% (inactive) | 
6 | CC(=O)N1CCc2c(sc3c2c(=O)n(Cc2ccccc2)c(=O)n3Cc2cccc(Cl)c2)C1 | -4.28% (inactive) | 
7 | CCc1ccc(NC(=O)c2cnn(-c3c(C)cccc3C)c2C2CCN(C(=O)OC(C)(C)C)CC2)cc1 | -11.8% (inactive) | 
8 | CCOc1ccc(CNC(=O)c2c(C)nn(-c3ccc(F)cc3)c2-n2cccc2)cc1 | 6.32% (inactive) | 
9 | COc1cc2c(cc1OC)C(COc1cc(C)cc(C)c1)N(C(=O)C(C)(C)C)CC2 (stereo not given) | 6.45% (inactive) | 
10 | COc1cc(NC(=O)Cn2cc(S(=O)(=O)N3CCC(C)CC3)c3ccccc3c2=O)cc(OC)c1OC | -13.2% (inactive) | 
11 | COc1ccc(C)cc1N(C)C(=O)c1c2c(nc3ccccc13)C(=O)N(C1CCCCC1)C2 | -0.876% (inactive) | 
12 | COc1cccc(C(=O)Nc2nc3nc(C)c(Cc4ccccc4)c(=O)n3[nH]2)c1 | 12.2% (inactive) | 
13 | Cn1c2ccccc2c2c(C(=O)N3CCN(c4cccc(C(F)(F)F)c4)CC3)cn(C3CCCCC3)c(=O)c21 | -7.55% (inactive) | 
14 | O=C(CSc1nc(-c2ccc(F)cc2)nc2c1Cc1ccccc1O2)Nc1cccc(C(=O)O)c1 | 5.5% (inactive) | 
15 | CC(C)Oc1ccc(C(=O)NCCc2csc(-c3cccc(F)c3)n2)cc1 | 2.66% (inactive) | 
16 | CCc1ccc(OCC(=O)N(Cc2ccco2)Cc2ccco2)cc1 | -2.86% (inactive) | 
17 | Cc1ccc2c(c1)C(c1ccc(F)cc1)N(C(=O)c1ccc(OC(C)C)cc1)CC(=O)N2 (stereo not given) | -1.56% (inactive) | 
18 | Cc1ccc(Cl)cc1N1CCN(C(=O)c2nn(C)c3c2CS(=O)(=O)c2ccccc2-3)CC1 | -8.81% (inactive) | 
19 | CC(C)c1ccc(NC(=O)CSC2=Nc3ccccc3C3=NC(CCC(=O)NCc4ccco4)C(=O)N23)cc1 (stereo not given) | -3.36% (inactive) | 
20 | CCOc1ccc(CCNC(=O)c2cn(CC)c3ccc(S(=O)(=O)N4CCCCCC4)cc3c2=O)cc1OCC | -15.9% (inactive) | 
21 | COc1cccc(CNC(=O)c2oc3ccc4c(c3c2C)C(=O)CC(C)(C)O4)c1OC | 0.26% (inactive) | 
22 | O=C(NCCn1cc(SCc2ccccc2F)c2ccccc21)c1cccs1 | -4.8% (inactive) | 
23 | Cc1ccc(Cl)cc1NC(=O)c1oc2c(c1C)-c1[nH]ncc1CC2 | -4.49% (inactive) | 
24 | CN(C)c1ccc(Nc2ncnc3sc4c(c23)CCCC4)cc1 | 0.0322% (inactive) | 
25 | CCOC(=O)c1c(Oc2ccc(C(C)=O)cc2)nnc(-c2ccccc2)c1-c1ccccc1 | 2.33% (inactive) | 
26 | O=C(O)c1ccc2c(c1)N(Cc1ccc(F)cc1Cl)C(=O)c1ccccc1S2 | 12.6% (inactive) | 
27 | CCCCCN1C(C(=O)c2ccccc2)=C(OC(=O)CC)c2ccccc2S1(=O)=O | -0.103% (inactive) | 
28 | O=C(CCS(=O)(=O)c1nc(-c2cccs2)cc(C(F)(F)F)n1)Nc1ccc(OC(F)(F)F)cc1 | 0.452% (inactive) | 

Row | Compound | activity change, negative = inhibition | outcome
29 | CCc1ccc(C(c2ccccc2)c2c(C)[nH]c3ccccc23)s1 (stereo not given) | -1.17% (inactive) | 
30 | Cc1ccc2c(c1)-c1ncc(C(=O)c3cc(Br)ccc3O)cc1CO2 | -6.67% (inactive) | 
31 | Cc1ccc(Nc2nnc(-c3ccc(C)c(S(=O)(=O)N4CCN(C)CC4)c3)c3ccccc23)c(C)c1 | -0.466% (inactive) | 
32 | CCn1c(=O)c2cc(C(=O)NCCCN(C)Cc3ccccc3)sc2c2ccccc21 | -13.6% (inactive) | 
33 | COc1ccc(CCNC(=O)c2cc(Nc3cc(C)cc(C)c3)nc3ccccc23)cc1OC | -13.1% (inactive) | 
34 | Cc1ccc(-c2nc3nc(C)cc(C)n3c2Nc2ccc3c(c2)OCCO3)cc1 | -7.65% (inactive) | 
35 | Cc1ccc(C)c(N2CCN(C(=O)c3cc(S(=O)(=O)N4CCCCC4)cn3C)CC2)c1 | -7.73% (inactive) | 
36 | Cc1cc(C)c(NC(=O)CCCn2c(C)c3cnn(-c4ccccc4)c(=O)c3c2C)c(C)c1 | -9.84% (inactive) | 
37 | CCOC(=O)c1ccc(-n2c(N)c(C(=O)OC)c3nc4ccccc4nc32)cc1 | -1.19% (inactive) | 
38 | Cc1ccc(C(=O)c2cn(Cc3ccccc3)c3ccccc3c2=O)cc1 | 0.0583% (inactive) | 
39 | COc1cccc(-c2nc3cc(NC(=O)c4ccc(C)c([N+](=O)[O-])c4)ccc3o2)c1 |  | inactive
40 | Cc1ccc2c(c1)-c1c(cnn1CC(=O)N1CCN(c3cccc(C(F)(F)F)c3)CC1)CO2 | -13.8% (inactive) | 
41 | O=C(CC1N=C2c3ccccc3N=C(SCc3ccccc3F)N2C1=O)NCc1ccc2c(c1)OCO2 (stereo not given) | 1.74% (inactive) | 
42 | Cc1nn(C(=O)c2ccccc2)c(C)c1Sc1ccc(Cl)cc1 | -0.373% (inactive) | 
43 | Cc1ccc(C)c(NC(=O)CSc2nccn2-c2cccc(C)c2C)c1 | -9.11% (inactive) | 
44 | O=C(c1cccc(Cl)c1)N(Cc1ccco1)Cc1ccccc1Cl | -2.38% (inactive) | 
45 | Cc1cccc(-c2nnc(SCC(=O)N3CCCc4ccccc43)o2)c1 | -1.78% (inactive) | 
46 | CCc1ccccc1NC(=O)[C@H](Cc1ccccc1)N1Cc2ccccc2C1=O | -5.74% (inactive) | 
47 | COc1ccc(Cn2cc(C(=O)c3ccc(OC)cc3)c(=O)c3cc4c(cc32)OCCO4)cc1 | 2.39% (inactive) | 
48 | Cc1cc(C)c2c(CC(=O)N(Cc3ccc(Cl)cc3)Cc3ccco3)coc2c1 | 2.44% (inactive) | 
49 | Cc1ccc(N(Cc2cccs2)C(=O)c2ccccc2)cc1 | -1.63% (inactive) | 
50 | COc1ccc(Nc2cc(C)c3cc(NC(=O)COc4cccc(C)c4)ccc3n2)cc1 | -15.8% (inactive) | 
51 | CCN(C(=O)c1cc2cc3ccc(OC)cc3nc2o1)c1cccc(C)c1 | -18.5% (inactive) | 
52 | COc1ccc(-c2cn3c(n2)sc2cc(C(=O)NCCCN4CCCCC4)ccc23)cc1 | -3.99% (inactive) | 
53 | COc1ccc(CCNC(=O)CS(=O)Cc2nc(-c3ccc(C)cc3)oc2C)c(OC)c1 (stereo not given) | -3.01% (inactive) | 
54 | COc1ccc(Cl)cc1NC(=O)CSc1nc(=O)n(Cc2ccco2)c2c1CCC2 | -1.64% (inactive) | 
55 | COc1ccc(C(=O)c2cn(Cc3ccccc3F)c3cc4c(cc3c2=O)OCCO4)cc1OC | 5.33% (inactive) | 
